The full ranking holds about 33,000 sequences; the median of “E-score (-0.5 to 0.5)” is about -0.054, and the highest 2% start at about 0.35. The list comes from a sample in which the highest values are over-represented; it also holds similar and randomly drawn sequences.
target: T1, Stb5 (UniProt P38699); assay: PBM E-score (8-mer binding enrichment) (E-score (-0.5 to 0.5)); higher = stronger / more preferred TF binding; conditions: protein concentration: 200 nM; construct: GST-full length
T1 sequence: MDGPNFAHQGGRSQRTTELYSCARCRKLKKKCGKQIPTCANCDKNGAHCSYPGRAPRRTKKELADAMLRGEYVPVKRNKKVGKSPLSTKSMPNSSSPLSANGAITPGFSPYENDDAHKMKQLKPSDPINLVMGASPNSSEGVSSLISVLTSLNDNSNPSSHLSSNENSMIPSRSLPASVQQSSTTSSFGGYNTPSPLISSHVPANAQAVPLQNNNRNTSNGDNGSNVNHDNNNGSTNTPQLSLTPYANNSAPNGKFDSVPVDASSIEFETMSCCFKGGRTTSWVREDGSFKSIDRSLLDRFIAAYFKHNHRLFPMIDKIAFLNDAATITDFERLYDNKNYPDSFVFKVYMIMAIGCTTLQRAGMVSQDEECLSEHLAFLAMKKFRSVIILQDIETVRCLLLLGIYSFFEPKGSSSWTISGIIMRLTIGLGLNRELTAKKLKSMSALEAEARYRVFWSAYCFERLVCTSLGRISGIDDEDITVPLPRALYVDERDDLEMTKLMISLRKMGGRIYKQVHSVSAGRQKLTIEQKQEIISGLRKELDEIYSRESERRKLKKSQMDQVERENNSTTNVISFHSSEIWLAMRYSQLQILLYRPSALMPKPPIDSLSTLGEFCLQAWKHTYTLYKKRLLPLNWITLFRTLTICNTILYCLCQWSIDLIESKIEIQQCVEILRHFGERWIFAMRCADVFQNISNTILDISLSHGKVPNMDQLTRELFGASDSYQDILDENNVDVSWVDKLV
Procedure: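 Universal 'all 10-mer' protein binding microarrays (Agilent AMADID 015681) probed with GST-tagged S. cerevisiae TFs (full-length or DBD) made by in vitro transcription/translation (PURExpress), about 100-200 nM. Bound TF was detected with fluorescent anti-GST. Each ungapped 8-mer (which stands for itself and its reverse complement) is scored by the PBM enrichment score (E-score), a modified Wilcoxon-Mann-Whitney statistic from -0.5 to +0.5, computed with the Universal PBM Analysis Suite. Scale: above 0.35 generally sequence-specific binding.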

Sequence	PBM E-score
ATACTCCG	0.371
CCGCCCCG	0.409
GCGCCGCC	0.331
CGGGGGAA	0.257
ACCCGACG	0.287
GACGCCGA	0.342
ATCCCCCG	0.292
AGGGGTAA	-0.249
CCGTTACC	0.19
CTCCCGAG	-0.213
ACCCGGTC	0.204
CCAGACGG	0.179
GAAACCCA	0.0284
ATAAGTCC	0.443
ACCGATGA	0.264
CGGTGACA	0.42
CGGACCCA	0.381
CCGCGGAG	0.298
CCGGTGTC	0.408
ACTTGACC	-0.0754
CTCCGTCA	0.297
CACCGAAC	0.366
CGGGTGTA	0.37
CAGCAAGG	-0.369
GTCCCTGA	-0.284

Sequence	PBM E-score
AAGTGCGC	0.243
AAGCGGAT	0.297
CAGGCGAA	-0.257
CAAAGCCC	0.285
ACAGCCCC	-0.0495
ATAATACC	0.368
GGTATTAC	0.386
AGCCGCTA	0.173
AGCACCGC	0.461
ACGGGAAT	0.371
CGGTGTTC	0.399
CTCTCCGA	0.00777
CCGAACTA	0.177
CAGGCCGC	0.187
CCGCCGAA	0.347
CCGACGAC	0.312
AACCTTCC	-0.135
CCCGTCGC	0.25
CCCGCTGC	0.209
CACCGCTA	0.388
AATTGGCC	-0.224
GCTCGGCA	0.122
AGTCGGGA	0.287
CGGGCGGC	0.308
CGGCCCTA	0.426

Sequence	PBM E-score
AAGACCGC	0.443
CCCGACAA	0.328
CTAAAGCC	0.228
ATAAGCCA	-0.107
CAAGATGA	-0.286
GCCGCTAC	0.39
ACGGTTCG	0.0226
AGCGGCGA	0.317
AGGCGGAA	0.131
ATAATCCC	0.389
AACCCTTA	-0.147
AAGTCGGT	0.324
GGGACTCA	-0.0395
CGGCGGAG	0.347
AAACTCCC	0.104
CGGAGTCA	0.391
ACCTCCAG	-0.188
ATCTGCCA	-0.118
CGGTCCAA	0.186
ATTCCCGG	0.319
ACCCCGGT	0.356
CCTGTTTA	0.0509
ACCGCGGA	0.358
AGACGGAC	0.331
CTGGCAAA	-0.24

Sequence	PBM E-score
CTCGATGC	-0.2
ACCGCTCC	0.323
CGGATGTC	0.223
GACTCCGC	0.333
AAGAGTGA	-0.258
ACGGGCAT	0.363
GGGTGCCA	-0.012
ATCGGCGG	0.363
AACCGACA	0.181
GGCCACGA	0.111
AGGCATCA	-0.202
ATCACCGG	0.37
CATCCCCG	0.264
CGCCCGCC	0.258
CCAACCTC	-0.111
AGTCCGAA	0.299
ATACCGAA	0.242
ACCAGGCA	-0.187
CGGGCTCA	0.358
ACGCTGGC	-0.0211
CCAACACC	0.119
AGGAACTA	0.0488
AGAACTTA	-0.169
GAAGCCGC	0.202
AGGCCGCC	0.324

Sequence	PBM E-score
AAAGAGAA	-0.00974
TCGAAACA	-0.233
GATATAGA	-0.162
ACCCCCGA	0.371
GGGCCGAA	0.175
AAACCCCC	0.263
CAGAATCC	-0.0711
ACGCTACG	-0.187
AAAAAGAA	0.175
CGGTCGTA	0.381
AACGAGGC	-0.168
ATAGAAGA	-0.05
ATACCCCA	-0.0468
AGTCGGTA	0.36
AACGCCTT	-0.00961
ACCAGACA	-0.0752
AATCGCCG	0.407
CGGACTCC	0.231
CCCTATAG	-0.104
AACGGGTG	0.155
AAACCGAA	-0.0132
CGACCGAC	0.271
CAACCCCG	0.371
GTCGGGGA	0.382
CGGCACCG	0.342

Sequence	PBM E-score
GGTCCGAA	0.328
AACATGGT	-0.217
GCACCGGC	0.353
AGATCGGA	0.335
CGAAGGAA	-0.188
ACAGGATC	-0.312
ACCGGACA	0.321
ATCGCAAC	-0.0557
AATGCCCC	0.128
CGCCGCCG	0.369
CACAAGCG	-0.0542
ACCGGACG	0.329
ATAAATCC	0.382
GACCGCCA	0.317
TACCGGTA	0.36
AGGGTGTA	-0.236
CACCGGGC	0.375
CCCCCGCA	0.154
AGCGGGCC	0.23
ATTACCCG	0.176
AATGCCGT	0.425
AACTAGCC	-0.148
CCGCCGTC	0.29
CGGACAAC	0.144
GTACCAAC	-0.00359

Sequence	PBM E-score
CACGCTGG	-0.14
GCCCGACC	0.306
CGTCGGAA	0.24
AGCTAAAT	0.088
GGAATAAC	0.177
ACGGCCGT	0.226
GTCTTCCA	-0.125
CCGATGAC	0.301
TCAGTGAA	-0.111
AACACCGA	0.479
CCGGGTGA	0.179
CGTCCGGA	0.153
GGACAAAC	0.0886
GCCTAGTA	-0.0419
ACTCCGCA	0.259
AAAAAGTC	0.175
AGGCAATA	-0.0408
GCCGCCCA	0.19
CGGCGGAC	0.377
GATGCCGC	0.349
TCACCCGA	0.089
ACCCCGCA	0.382
GGCGGAGA	0.388
AACGGGTA	0.102
AAGTTGGT	-0.133

Sequence	PBM E-score
TACACCGA	0.414
AACCCCCC	0.0126
AAGTACCC	0.0204
CCCCCGCG	0.325
GCCGCGCC	0.221
ATCGCCAG	-0.0866
CTCGGTCC	0.242
CGCCTGTC	-0.0556
AAGCCGCG	0.287
AACGGCGT	0.348
ACCCCCCG	0.204
CACCGCCC	0.41
GGCCCGCC	0.303
AGTGCCTG	-0.17
GTCCACAC	0.162
TGTGATAA	-0.171
GTTAGAAC	0.0768
AGCGCCTC	-0.0428
CGCGCCGC	0.325
AGAAACCA	-0.212
CCACTACG	-0.0468
ACACCGGT	0.421
AAACCTTT	0.0851
ATAACACA	-0.107
CCATTCTC	-0.126

Sequence	PBM E-score
AATTTTAT	0.292
CCGCGCGG	0.404
ACCGACCG	0.346
TATAGGCA	-0.262
AACCCGCC	0.276
CCACCTTC	-0.199
TCCGTGAA	0.171
GACACCGA	0.442
AACCGACC	0.244
CGTACCGC	0.302
AACTCATC	-0.116
CACTCCGA	0.242
GCCGATAA	0.313
GACAGTTA	-0.0979
CAAGGCCG	0.236
ATTCCTTC	-0.0881
AAGGATCT	-0.117
CGGACGTA	0.407
TAGCTTCA	-0.214

From the supplement of paper PMC3334620
